“And” between values parts separate entries of the source, which are not always exact repeats. Equal values may be shown once. Records with an inconclusive call do not appear.

A short description of the experiment: qHTS assay for small molecule antagonists of peroxisome proliferator-activated receptor delta signaling (AID 588535).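 Also: cells co-treated with a PPAR-delta agonist as stimulator during compound exposure.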 Particulars: HEK293T PPARd-UAS-bla, beta-lactamase FRET ratio, 18 h; 460 nm channel. Summed up: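 Inhibition of PPAR-delta response element-driven beta-lactamase expression is measured in HEK293T cells exposed to a compound titration series for 18 hrs at 37 C. Half-maximal inhibition comes from Hill equation fitting.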
In general terms: Quantitative high-throughput screening tests each substance at several concentrations.
`CCCC(=O)c1cc(O)c(O)cc1O`: the max response was determined as 14.6%. For `CC(C)C(C)(C)C(C)(C)C(C)(C)S` the value was 5.05% and 21.4%; for `Oc1ccccc1`, -6.84% and 11%; for `Cc1cc(C(C)(C)C)c(O)c(C(C)(C)C)c1`, 13.8%. For `CCCCCCCCCCCC[N+](C)(C)Cc1ccccc1` the value was 29.6%; for `COC(=O)c1c(Cl)c(Cl)c(C(=O)OC)c(Cl)c1Cl`, -8.5%.

As for `CC(C)(C)c1ccc(O)c(O)c1`, the max response is -11.7% and -3.04%.

Consider `O=C(Oc1ccccc1)c1cccc(C(=O)Oc2ccccc2)c1`, for which the max response was found to be 22.4%. Consider `CC(C)(c1ccc(O)cc1)c1ccc(O)cc1`, for which the max response was -24.6%. For `COc1cc(C=O)ccc1O` the value was -8.31% and -9.26%; for `O=C(c1ccccc1)c1ccccc1`, 3.99% and -25%.

Consider `CC(=O)OC/C=C(C)/C=C/C=C(C)/C=C/C1=C(C)CCCC1(C)C`, for which the max response is 34.7%. For `CN1C(=O)c2ccccc2C1=O` the value was -32.8%; for `CCCCCCCCCCCCCCCC[n+]1ccccc1`, 21.5%; for `Cc1ncc(CO)c(CO)c1O`, 15.2%. For `CCCCC(CC)COC(=O)c1ccccc1C(=O)O` (configuration not stated) the value was -31.8%; for `Cc1ccc(O)cc1`, -30.2%.
